Sampled rows, rich in hits. Any-hit rate of the full collection: about 12%.
SARS PLpro yeast: SARS-CoV PLP inhibition in yeast | S. cerevisiae expressing SARS-CoV PLpro, growth rescue | Potency, µM (series often up to 32.9 µM), actives largely listed as activators | hit rate 0.19% among 330,000; calls by dose curve; note: nearly all actives have a fitted effect of over 55% in size
HCV inhibitor: HCV inhibition. hit rate 3.4% among 340,000. Potency, µM (highest dose often 41.8 µM), actives largely listed as inhibitors. AID 651820. Huh7.5.1 HCVcc-Cre infection, luciferase reporter, 44 h
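Infectious HCVcc-Cre (~0.5 moi) was added to cells just after compound, with cells seeded 4 h earlier at 1,000 per well. Luciferase activity after 44 h culture reported infection; substrate was incubated 15 min at room temperature before reading.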
NS1 inh: influenza NS1 inhibition; Potency, µM (top dose mostly 46.1 µM); hit rate 0.4% among 270,000; AID 2326; calls by dose curve; note: actives are rising curves; nearly all actives have a fitted effect of over 50% in size
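Recovery from NS1-induced slow growth read by OD600 in budding yeast switched to galactose assay medium (pH 6.0, -URA) at 1:100 dilution. Compound 23 nl per well; the matching strain lacking NS1 serves as control.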
Pf growth 96h: P. falciparum growth inhibition at 96 hour, primary screen for plastid delayed-death inhibitors. P. falciparum luciferase reporter growth, 96 h. Potency, µM (highest dose often 28.7 µM), actives largely listed as inhibitors. hit rate 6.9% among 320,000. AID 504834
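Two parasite generations (96 h, 37 C, 5% CO2) of compound exposure in infected erythrocytes (0.05% parasitemia, 2% hematocrit). Luciferase-reporter P. falciparum; decreased luminescence indicates inhibited growth, aimed at apicoplast-acting delayed death.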
Pf growth 48h: P. falciparum growth inhibition at 48 hours (one generation). hit rate 5.9% among 310,000. P. falciparum luciferase growth in erythrocytes, 48 h. AID 504832. Potency, µM (series often up to 28.7 µM), most hits filed as inhibitors
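Growth was read as firefly luciferase luminescence after a 48 h, 37 C, 5% CO2 exposure of compounds to reporter-bearing P. falciparum cultures (0.1% parasitemia, 2% hematocrit final) in Albumax-supplemented RPMI 1640.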
AMA1 RON2 block: disrupts binding of P. falciparum AMA1 to RON2. Potency, µM (top dose mostly 58.2 µM), hits mostly inhibitors. AID 720542. AlphaScreen AMA1-biotinylated RON2 peptide binding. hit rate 0.2% among 360,000; note: nearly all actives have a fitted effect of over 45% in size
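AMA1 (3D7) with his tag at 25 nM final met compounds first, then biotinylated RON2 peptide at 25 nM; detection used donor plus acceptor beads, 10 µg/mL apiece, read by AlphaScreen after 30 min at room temperature.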
Each line names hits and unclear results; the compound was inactive in the other large screens. Unless noted, calls come from the whole dose curve; as a rule, active = well fitted curve in the direction sought with a large enough effect; inconclusive = small, poorly fitted or top-dose-only effect, or another doubt; inactive = no such curve, though single readings can be large; an effect the other way counts as inactive or inconclusive.

CC(=O)Nc1sc2c(c1C(N)=O)CCCC2	none
CCOC(=O)N1CCC(N2Cc3cccc(C(=O)Nc4ccc(F)cc4)c3C2=O)CC1	HCV inhibitor inconclusive, Pf growth 48h 3.3µM
COC(=O)c1ccc(C(=S)NCC2(N(C)C)CCCCC2)cc1	Pf growth 96h inconclusive, Pf growth 48h inconclusive
O=C(CCC(=O)Nc1ccccc1)NNS(=O)(=O)c1ccccc1[N+](=O)[O-]	none (no result: NS1 inh)
CC(Nc1cc(N2CCN(C(=O)C(C)(C)C)CC2)ccc1[N+](=O)[O-])c1ccccc1 (stereo unspecified)	HCV inhibitor inconclusive, Pf growth 96h 2.1µM, Pf growth 48h 8.3µM, AMA1 RON2 block inconclusive
Cc1ccc2c(c1)c1c(n2CC(O)CNC(CO)(CO)CO)CCCC1 (stereo unspecified)	HCV inhibitor inconclusive (no result: Pf growth 48h)
CC(OC(=O)Cc1c[nH]c2ccccc12)C(=O)Nc1ccc(S(N)(=O)=O)cc1 (stereo unspecified)	none (no result: NS1 inh)
COc1cccc(CNC(=O)COc2cc3c(c4oc(=O)cc(C)c24)CCC(C)(C)O3)c1	HCV inhibitor 1.4µM, Pf growth 96h 13µM, Pf growth 48h 9.3µM
c1ccc(-c2csc3ncnc(N4CCc5ccccc5C4)c23)cc1	HCV inhibitor inconclusive, Pf growth 96h 12µM, Pf growth 48h 12µM
O=C(c1cccs1)N1CCN(C(=O)C2CCCO2)CC1 (stereo unspecified)	Pf growth 96h 4.7µM
NNC(=O)CN1C(c2cccc(Cl)c2)=Nc2ccc(Br)cc2C1c1ccccc1 (stereo unspecified)	Pf growth 48h 1.9µM
O=C(NCCCN1CCOCC1)c1cc(S(=O)(=O)N2CCOCC2)ccc1Cl	none (no result: NS1 inh, Pf growth 96h, Pf growth 48h)
COc1ccccc1C(c1nnnn1Cc1ccccc1)N1CCN(c2nc3ccccc3s2)CC1 (stereo unspecified)	HCV inhibitor 13µM, Pf growth 48h 3.3µM
O=[N+]([O-])c1ccc(N/N=C/c2sc(N3CCOCC3)nc2-c2ccccc2)c(S(=O)(=O)Nc2ccc(Cl)cc2)c1	HCV inhibitor 2.51µM, Pf growth 96h inconclusive, Pf growth 48h inconclusive
CC(C)(C)NC(=S)N/N=C/c1c(Cl)cccc1Cl	Pf growth 96h 2.9µM, Pf growth 48h 3.7µM
Cc1nc(N2CCN(C(=O)c3cccs3)CC2)c2c3c(sc2n1)CCCC3	HCV inhibitor 11µM, Pf growth 48h inconclusive
O=C(Nc1cccc(S(=O)(=O)N2CCCCC2)c1)C1CC(=O)N(c2ccc3c(c2)OCCO3)C1 (stereo unspecified)	HCV inhibitor 13µM, Pf growth 96h inconclusive, Pf growth 48h inconclusive
CCN(CCO)CC1CCCC2CCCCC21 (stereo unspecified)	none (no result: SARS PLpro yeast, HCV inhibitor, NS1 inh, Pf growth 96h, Pf growth 48h)
CCCCc1nnc(NC(=O)COC)s1	none
COc1ccc2[nH]c3c(c2c1)CCN1C(=O)C(CC(=O)NC/C=C(\C)CCC=C(C)C)C[C@H](C(=O)N(C(C)C)C(C)C)[C@@]31C (stereo partly specified)	HCV inhibitor 6.3µM, AMA1 RON2 block inconclusive (no result: NS1 inh, Pf growth 96h, Pf growth 48h)
O=C(C1=C[C@@H](c2ccc3c(c2)OCO3)C[C@@H](OCCCCO)O1)N1CCN(Cc2ccc3c(c2)OCO3)CC1	HCV inhibitor 0.56µM, Pf growth 96h 10µM, Pf growth 48h inconclusive
Cc1cc(C)nc(N/N=C/c2cn[nH]c2-c2ccc(F)cc2)n1	none
COC(=O)c1c(C)noc1-c1snnc1C	none
COc1cc(/C=C2/NC(=O)N(c3cccc(Cl)c3)C2=O)ccc1O	HCV inhibitor inconclusive, Pf growth 96h inconclusive, Pf growth 48h 7.38µM
NC(N)=NCCN=C(N)N	none (no result: SARS PLpro yeast, HCV inhibitor, Pf growth 96h, Pf growth 48h, AMA1 RON2 block)
c1ccc(COc2ccc(-c3sc(Nc4ccccc4)n[n+]3-c3ccccc3)cc2)cc1	Pf growth 96h inconclusive, Pf growth 48h inconclusive (no result: HCV inhibitor, AMA1 RON2 block)
CCOC(=O)C1C(c2ccc(O)c(O)c2)NC(=S)NC1(O)C(F)(F)F (stereo unspecified)	Pf growth 96h 12µM
Cc1cc(C)cc(NC(=S)N2CC(C)OC(C)C2)c1 (stereo unspecified)	Pf growth 96h 2.1µM
COC(=O)C(C)n1cnc2c(nnn2-c2ccc(C)cc2)c1=O (stereo unspecified)	none
Cc1nc2c(=O)n(C)c(=O)nc-2n(C)n1	HCV inhibitor 0.562µM, Pf growth 48h 0.329µM
O=C(N/N=C/c1ccc(Br)s1)c1cccc([N+](=O)[O-])c1	Pf growth 96h 4.15µM, Pf growth 48h 2.94µM
CCOc1cc(N2CCOCC2)c(OCC)cc1NC(=O)c1ccc(OC)cc1	HCV inhibitor 4.47µM, Pf growth 96h inconclusive, Pf growth 48h inconclusive (no result: NS1 inh)
Cc1cccc2c(N=O)c(O)[nH]c12	none
COc1ccc(N2CCC(CNC(=S)Nc3cccc(C)c3)C2)cc1 (stereo unspecified)	Pf growth 48h 13.1µM, AMA1 RON2 block inconclusive
Cc1ccc(S(=O)(=O)C2(C(=O)N3CCN(c4cc(C)ccc4C)CC3)CC2)cc1	HCV inhibitor inconclusive, Pf growth 48h inconclusive (no result: NS1 inh)
N#CC1(NC(=O)CSc2nnc(C3CC3)n2C2CC2)CCCCC1	none (no result: NS1 inh)
O=C1c2cccnc2C(=O)N1Cc1ccc(S(=O)(=O)N2CCN(c3ccccc3)CC2)cc1	none
CCCCN1C(=O)NC2NC(=O)NC21 (stereo unspecified)	AMA1 RON2 block 3.5µM
COc1cc(C(=O)NCCC2=CCCCC2)cc(OC)c1OC	Pf growth 48h inconclusive
CC(=O)Nc1nc2n(n1)C(c1ccc(F)cc1)C=C(c1ccccc1)N2 (stereo unspecified)	Pf growth 48h inconclusive
Cn1nc(-c2ccccc2)cc1NS(=O)(=O)c1ccc(C#N)cc1	none
COc1cc(Nc2c3ccccc3nc3ccccc23)cc(OC)c1OC	HCV inhibitor inconclusive, Pf growth 96h inconclusive, Pf growth 48h 7.4µM
CCOC(=O)C1CCN(C(=O)c2ccc3nc(-c4ccc(OC)cc4)c(-c4ccc(OC)cc4)nc3c2)CC1	HCV inhibitor 25µM, Pf growth 48h 8.3µM
O=C(Cn1c(=O)oc2cc(S(=O)(=O)N3CCCC3)ccc21)NC1CCCCC1	Pf growth 96h inconclusive

From PubChem
